Assay results reported in PubChem BioAssay AID686979 (National Center for Advancing Translational Sciences (NCATS), 2013).
The campaign covered roughly 420,000 compounds. About 50,000 (12%) were called active. Inconclusive results (about 26%) are left out. The sample as a whole holds a higher share of actives than the screen did. Unmarked numbers belong to inactive results. Calls follow the shape of the dose curve; as a rule, active = well fitted inhibition curve with a large enough effect; inconclusive = small, poorly fitted or top-dose-only effect; inactive = flat fitted curve, though single readings scatter.

Assay: qHTS for Inhibitors of human tyrosyl-DNA phosphodiesterase 1 (TDP1): qHTS in cells in presence of CPT; also: nearly all actives have a fitted effect of over 55% in size
Conditions: chicken DT40 Tdp1-/-;hTDP1 cells + 20 nM CPT, ATP luminescence, 48 h; series mostly up to 46.2 µM; activity change, negative = growth inhibition: at the top concentration
In short: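 Cell growth measured by CellTiter-Glo luminescence after a minimum 48 h, 37 C compound exposure with 20 nM CPT in Tdp1-knockout DT40 cells stably expressing hTDP1, seeded 400/well; qHTS titration format.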
% is scaled to controls: 0 for no effect and ±100 for the full control effect; potency is read from the fitted curve at half-maximal effect.

Question: For `COC(=O)C(C)Oc1ccc2c(c1)O/C(=C\c1cccc(Br)c1)C2=O` (configuration not stated), which “activity change, negative = growth inhibition” value is on record?
Answer: -0.346%

Question: With `CCNC(=O)c1cc2n(n1)CCCN(Cc1ccc(C)cc1)C2=O` as the compound, how does the “activity change, negative = growth inhibition” value read?
Answer: -16.7%

Question: Which “activity change, negative = growth inhibition” value does the source give for `CCOC(=O)c1sc(NC(=O)CSc2n[nH]c(CC)n2)nc1C` here?
Answer: -18%

Question: With `O=C(NCc1ccco1)c1nc2ncccn2n1` as the compound, how does the “activity change, negative = growth inhibition” value read?
Answer: 1.29%

Question: With `CN(C)CCCNC(=S)N1CCC(c2nc3ccccc3[nH]2)CC1` as the compound, how does the “activity change, negative = growth inhibition” value read?
Answer: 0.871%

Question: Which “activity change, negative = growth inhibition” value does the source give for `COc1ccc([C@@H]2[C@@H]3C(=O)N(C(C)(C)C)C(=O)[C@@H]3[C@]3(Cc4ccccc4)C(=O)N(c4cccc(Br)c4)C(=O)N23)cc1` here?
Answer: 3.95%

Question: Which “activity change, negative = growth inhibition” value does the source give for `O=C(Nc1ccccc1Cl)N1CCN(c2ccc3nncn3n2)CC1` here?
Answer: 3.27%

Question: Which Potency does the source give for `O=c1[nH]c(CSc2ncc(-c3ccc(F)cc3)n2Cc2ccco2)nc2ccccc12` here?
Answer: 18.4 µM (active)

Question: Which “activity change, negative = growth inhibition” value does the source give for `Cc1occc(=O)c1OCc1ccc(F)cc1` here?
Answer: 13.4%

Question: Which “activity change, negative = growth inhibition” value does the source give for `C=CCOc1ccccc1NC(=O)CN1C(=O)CNC1=O` here?
Answer: -0.254%

Question: For `COC(=O)Cc1ccc(OCC(=O)Nc2ccc(OC(F)(F)F)cc2)cc1`, which “activity change, negative = growth inhibition” value is on record?
Answer: -0.975%

Question: With `CCn1c(C)cc(=O)cc1-c1ccc(Cl)cc1` as the compound, how does the “activity change, negative = growth inhibition” value read?
Answer: 2.93%

Question: Which activity change, negative = growth inhibition does the source give for `CCc1noc(C)c1C(=O)NCCN1Cc2cc(OC)ccc2OC(CC)C1` (configuration not stated) here?
Answer: -8.71% [at 9.04 µM]

Question: With `CCOC(=O)C(C)N(c1ccccc1Cl)S(C)(=O)=O` (configuration not stated) as the compound, how does the “activity change, negative = growth inhibition” value read?
Answer: -0.811%

Question: Which “activity change, negative = growth inhibition” value does the source give for `CCCC(=O)N1CCN(c2nc3c(OC)ccc(C)c3s2)CC1` here?
Answer: -28.7%

Question: For `CC(C)(C)c1nnc(NC(=O)C2c3ccccc3Oc3ccccc32)s1`, which Potency is on record?
Answer: 23.1 µM (active)

Question: For `Cc1cc(C)c(NC(=O)CSc2nc3ccncc3[nH]2)c(C)c1`, which “activity change, negative = growth inhibition” value is on record?
Answer: -28.9%

Question: Which “activity change, negative = growth inhibition” value does the source give for `COc1ccc(CCNS(=O)(=O)c2ccc(Cl)s2)cc1OC` here?
Answer: -20.2%

Question: For `CC(C)(C)c1ccc(C(=O)N2CCN(CCNC(=O)C(=O)Nc3ccc(F)cc3)CC2)cc1`, which Potency is on record?
Answer: 16.4 µM (active)

Question: Which “activity change, negative = growth inhibition” value does the source give for `COc1ccc(C(=O)OCC(=O)Nc2ccc3[nH]c(=O)[nH]c3c2)c(OC)c1OC` here?
Answer: 9%

Question: Which “activity change, negative = growth inhibition” value does the source give for `COC(=O)c1sccc1NS(=O)(=O)c1ccc(F)cc1F` here?
Answer: -12.9%

Question: For `Cc1ccc(C(=O)N/C(=C\c2ccc(F)cc2)C(=O)NCCN2CCOCC2)cc1`, which “activity change, negative = growth inhibition” value is on record?
Answer: 2.67%

Question: With `O=C(O)CSCC(=O)Nc1cccc(C(F)(F)F)c1` as the compound, how does the “activity change, negative = growth inhibition” value read?
Answer: 2.36%

Question: For `O=C(CCc1ccc(S(=O)(=O)NC2CCCCC2)cc1)NCc1ccccc1`, which “activity change, negative = growth inhibition” value is on record?
Answer: -18.8%

Question: With `COc1cccc(C(=O)Nc2ccc(N3CCN(C(=O)c4ccco4)CC3)cc2)c1` as the compound, how does the Potency read?
Answer: 14.6 µM (active)

Question: Which “activity change, negative = growth inhibition” value does the source give for `Cc1ccc(Cl)cc1NC(=O)c1ccccn1` here?
Answer: -18.9%

Question: Which activity change, negative = growth inhibition does the source give for `COc1ccc(C)cc1N1C(=O)[C@@H]2C[C@H]1CN2Cc1cccc(OC)c1O` here?
Answer: -12.7% [at 9.04 µM]

Question: With `CCOc1ccc(NC(=O)Cn2c(C)ccc(C#N)c2=O)cc1` as the compound, how does the “activity change, negative = growth inhibition” value read?
Answer: -0.0068%

Question: For `CC1CCN(CCCn2c(SCC(=O)NC3CCCC3)nc3ccccc3c2=O)CC1`, which “activity change, negative = growth inhibition” value is on record?
Answer: 8.67%

Question: Which “activity change, negative = growth inhibition” value does the source give for `Cc1nc(C(F)(F)F)ccc1C(=O)N1CCC1(C)C(=O)NS(=O)(=O)c1ccc(F)cc1F` (configuration not stated) here?
Answer: -11.8%

Question: For `COc1ccccc1CNS(=O)(=O)CC12CCC(CC1=O)C2(C)C` (configuration not stated), which “activity change, negative = growth inhibition” value is on record?
Answer: -2.24%

Question: Which “activity change, negative = growth inhibition” value does the source give for `Cc1ccc(NC(=O)Cc2nnc(SCC(=O)Nc3nncs3)n2C)cc1` here?
Answer: 0.361%

Question: With `COCCN(CCOC)S(=O)(=O)NC[C@H]1O[C@@H](n2cnc3c(N)ncnc32)[C@H](O)[C@@H]1O` as the compound, how does the “activity change, negative = growth inhibition” value read?
Answer: 3.16%

Question: For `O=C1CC2(CCCC2)Oc2ccc(Cl)cc21`, which “activity change, negative = growth inhibition” value is on record?
Answer: -14.3%

Question: For `CN1OC[C@@H]2CN(S(=O)(=O)c3cccc(C(F)(F)F)c3)[C@H](c3ccc(-c4cc5ccccc5o4)cc3)C[C@@H]21`, which “activity change, negative = growth inhibition” value is on record?
Answer: -28.6%

Question: For `CC(=O)Nc1ccc(OCC(O)CN2CCN(c3ccccc3Cl)CC2)cc1` (configuration not stated), which “activity change, negative = growth inhibition” value is on record?
Answer: -10.6%

Question: For `Cc1sc2nc(COC(=O)C(NC(=O)c3ccc(Cl)cc3Cl)C(C)C)[nH]c(=O)c2c1C` (configuration not stated), which “activity change, negative = growth inhibition” value is on record?
Answer: -20.6%

Question: Which “activity change, negative = growth inhibition” value does the source give for `Cc1ccnc2nc(C(=O)Nc3nnc(-c4ccccc4)o3)nn12` here?
Answer: -3.33%

Question: Which “activity change, negative = growth inhibition” value does the source give for `O=C(OCc1nnc(-c2ccccc2)o1)c1cc(=O)[nH]c2ccccc12` here?
Answer: -0.538%

Question: For `COc1ccc(NC(=O)CSc2nnc(C3CC3)n2C)cc1S(=O)(=O)N1CCCCC1`, which “activity change, negative = growth inhibition” value is on record?
Answer: -20.3%

Question: Which “activity change, negative = growth inhibition” value does the source give for `COC(=O)CC(CC(=O)OC)n1cccc1` here?
Answer: 3.57%

Question: With `N#C/C=C/N1CCN(Cc2ccc3c(c2)OCO3)CC1` as the compound, how does the “activity change, negative = growth inhibition” value read?
Answer: 6.4%

Question: With `Cc1ccccc1OCCSc1nc2ccc(NC(=O)c3ccco3)cc2s1` as the compound, how does the Potency read?
Answer: 20.6 µM (active)

Question: Which Potency does the source give for `CCOc1ccc(N(CC)S(=O)(=O)N2CCCC(C(=O)Nc3ccc(C(C)=O)cc3)C2)cc1` (configuration not stated) here?
Answer: 20.6 µM (active)

Question: Which “activity change, negative = growth inhibition” value does the source give for `C=CCNC(=O)CC12CC3CC(C1)CC(CC(=O)NCC=C)(C3)C2` here?
Answer: 1.95%

Question: With `CCc1ccc(C(=O)OCC(=O)Nc2cccc(S(=O)(=O)NC3=NCCCCC3)c2)cc1` as the compound, how does the “activity change, negative = growth inhibition” value read?
Answer: 8.22%

Question: With `Cc1nnc(N2CCCC(C(=O)NCCN(C)C)C2)c2nn(-c3ccccc3)c(C)c12` (configuration not stated) as the compound, how does the “activity change, negative = growth inhibition” value read?
Answer: -16.4%

Question: For `N=C(N)SCc1cccc2ccccc12`, which Potency is on record?
Answer: 18.4 µM (active)

Question: For `COc1ccc(C(=O)N2CCC(C(=O)Nc3ccc(C)cc3)CC2)cc1`, which Potency is on record?
Answer: 18.4 µM (active)

Question: For `COCCNc1ncnc2ccc(-c3ccccc3CN(C)C)cc12`, which “activity change, negative = growth inhibition” value is on record?
Answer: 2.72%

Question: With `Cn1ncc2c(N3CCCCC3)nc(NCCCO)nc21` as the compound, how does the “activity change, negative = growth inhibition” value read?
Answer: -2.76%

Question: For `O=C(OCN1C(=O)c2ccccc2C1=O)/C(=C\c1ccco1)NC(=O)c1ccccc1`, which “activity change, negative = growth inhibition” value is on record?
Answer: 1.01%
